Source: PubChem BioAssay (several laboratories)
GALR2 agonist: GALR2 receptor agonists, primary screen, cell-based; Galanin receptor type 2 (Homo sapiens), O43603; GALR2-expressing cells, agonist activation read-out; activation, % (concentration not given with the values); hit rate 0.48% among 140,000; AID 803, 2007; in the data active = activation above about 5%, passing the limit was not always enough;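 also: 0% = vehicle buffer wells and 100% = reference agonist at full effect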
Target sequence (O43603 whole entry, looked up): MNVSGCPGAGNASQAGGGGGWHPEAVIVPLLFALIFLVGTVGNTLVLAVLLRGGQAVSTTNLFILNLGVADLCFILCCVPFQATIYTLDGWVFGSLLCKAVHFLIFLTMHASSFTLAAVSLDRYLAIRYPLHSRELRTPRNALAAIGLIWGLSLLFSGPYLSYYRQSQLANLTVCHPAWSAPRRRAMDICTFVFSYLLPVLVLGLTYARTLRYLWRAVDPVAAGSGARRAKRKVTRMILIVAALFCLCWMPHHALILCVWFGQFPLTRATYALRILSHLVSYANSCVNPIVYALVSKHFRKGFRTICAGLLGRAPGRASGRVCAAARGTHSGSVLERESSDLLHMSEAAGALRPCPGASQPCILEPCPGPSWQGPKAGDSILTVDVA
PostGolgi ctrl: growth inhibition of yeast control strain, primary screen, counter-screen for post-Golgi transport modulator project; hit rate 5% among 98,000; efflux-deficient yeast background strain, growth absorbance A615, 16 h; inhibition, % at 10 µM
GALR2 antag: GALR2 antagonists in receptor-expressing cells, primary screen. Galanin receptor type 2 (Homo sapiens), O43603. antagonist mode. inhibition, % at 4 µM. hit rate 0.39% among 140,000. AID 828, 2007; in the data active = inhibition above about 27%;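 also: cells stimulated with galanin 1-16 at roughly its EC80; 0% = agonist challenge control and 100% = basal control without agonist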
S1P2 agonist: S1P2 receptor agonists, primary screen, cell-based; S1P2-expressing cell line, agonist reporter read-out; hit rate 0.46% among 97,000; AID 729, 2007; activation, % at 4.5 µM; Sphingosine 1-phosphate receptor 2 (Homo sapiens), O95136; in the data active = activation above about 16%;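 also: 0% = vehicle low control and 100% = maximal reference agonist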
PostGolgi yeast: phenotypic screen on post-Golgi transport, primary screen; hit rate 0.9% among 98,000; post-Golgi transport phenotypic cell assay; inhibition, % at 10 µM;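 also: yeast cells grown in 1536-well plates; yeast grown about 18 h at 30C before absorbance read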
S1P2 antag: human S1P2 receptor antagonists, primary screen, cell-based; inhibition, % at 5 µM; cell-based S1P2 antagonist assay, inhibition at 5 uM; Sphingosine 1-phosphate receptor 2 (Homo sapiens), O95136; hit rate 0.21% among 97,000; AID 736, 2007; in the data active = inhibition above about 45%;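 also: CRE beta-lactamase reporter cells expressing human S1P2 stimulated with S1P; 0% = agonist at EC80 alone and 100% = agonist plus reference antagonist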
Starred values were filed as active, the others as inactive; x = not tested or not shown. Many of the other results were omitted from the sample, so hits are more common in it than they were. Rule as the data show it, unless noted: active = inhibition above about 30%; inactive = the rest.

SMILES | GALR2 agonist | PostGolgi ctrl | GALR2 antag | S1P2 agonist | PostGolgi yeast | S1P2 antag
NC(=O)c1cc(-c2ccccc2)nc(N2CCCCCC2)n1 | -1 | 37* | 3 | -4 | 18 | -15
COc1nc(NC23CC4CC(CC(C4)C2)C3)nc(OC)n1 | 0 | 34* | 4 | -2 | -1 | -8
Cc1cccc(C)c1NC(=S)N/N=C/c1ccc(OCCC(C)C)cc1 | -3 | 14 | -3 | 1 | 2 | -5
COc1ccc(C(C(=O)OC(C)CN(C)C)c2ccccc2)cc1 (configuration not stated) | -4 | 1 | 7 | -4 | 35* | -6
COc1ccc(OC)c(/C=N/N(C)c2ccccc2)c1 | 1 | 32* | -9 | -1 | -1 | -27
CC1(C)CC2CC(C)(CN2C(=O)c2cc(-c3ccccc3O)on2)C1 (configuration not stated) | -1 | 78* | 6 | -3 | 11 | 1
CC(=O)Nc1sc2c(c1C(c1ccc(F)cc1)N1CCOCC1)CCCC2 (configuration not stated) | -1 | 19 | -8 | -5 | -3 | 5
Cc1oc(C(C)(C)C)cc1C(=O)N1CCCC1C(=O)O (configuration not stated) | 1 | x | -6 | 1 | x | -40
CC(C)C1Cc2c(sc3[nH]c(=S)n(Cc4ccccc4)c(=O)c23)CO1 (configuration not stated) | 0 | 8 | -3 | -5 | 5 | -16
O=C(/C=C/c1cccc(Cl)c1)Nc1ncccn1 | -2 | x | 14 | x | x | x
COC(=O)Nc1ccc(S(=O)(=O)N2CCC(C)CC2)cc1 | 1 | 18 | -10 | 2 | -14 | -7
C/C(=N/NC(=O)CN1CCN(S(=O)(=O)c2ccc(Br)cc2)CC1)c1cccnc1 | 1 | x | -4 | x | x | x
COC(=O)Cn1nc(-c2ccccc2)c2ccccc21 | 0 | 31* | 5 | -6 | 7 | 4
O=C(NCCCn1ccnc1)c1ccc2c(c1)OCCO2 | -1 | 47* | -6 | -1 | -6 | 7
COc1cccc(CNC(=O)C23CN(Cc4ccccc4)CC2C(c2ccc([N+](=O)[O-])cc2)=NO3)c1 (configuration not stated) | -4 | 33* | 1 | -9 | -4 | -12
COc1ccccc1-n1c(C)c2c(OC)cccc(=O)c2c1C | -1 | x | 8 | x | x | x
CCN1C(=C2C(=O)c3ccccc3C2=O)C=Cc2ccccc21 | -1 | 8 | -4 | -5 | 0 | -14
O=C(COC(=O)C12CC3CC(CC(C3)C1)C2)Nc1ncc(Cl)cc1Cl | -2 | 21 | 8 | -2 | -2 | 4
COc1ccc(N2CCN(CC(O)COc3ccc4c(c3)CCC4)CC2)cc1 (configuration not stated) | -2 | 38* | -1 | -7 | 11 | -4
O=C(CSc1nnc(COc2ccc(Cl)cc2)o1)N1c2ccccc2CCc2ccccc21 | -3 | 31* | -12 | -7 | -8 | 3
CC(Sc1ccc(Cl)cc1)C(=O)Nc1ccccc1-c1ccccc1 (configuration not stated) | 0 | x | 13 | x | x | x
CCN(CC)c1ccc(/C=N/N(c2ccccc2)c2ccccc2)c(O)c1 | 0 | x | 9 | x | x | x
O=C(c1cc(Br)c(Br)s1)N1CCN(C/C=C/c2ccccc2)CC1 | -3 | 46* | -7 | -2 | 8 | -4
CCn1c2ccccc2c2nnc(SCc3ccc(C(=O)OC)o3)nc21 | -1 | 42* | 0 | -2 | -4 | -32
CS(=O)c1nc(-c2ccc(Br)cc2)cc(-c2ccccc2)c1C#N (configuration not stated) | 6.2* | 77* | 57* | x | -1 | x
SMILES | GALR2 agonist | PostGolgi ctrl | GALR2 antag | S1P2 agonist | PostGolgi yeast | S1P2 antag
O=C(CCC1N=C2c3ccccc3N=C(SCc3ccccc3Cl)N2C1=O)NCc1ccco1 (configuration not stated) | 1 | 37* | -12 | -4 | -1 | 10
Cc1nc(NC(=O)c2ccco2)sc1-c1csc(Nc2ccc(Cl)cc2)n1 | -3 | 39* | 15 | -6 | -7 | 5
Cc1ccc(N(C(=O)CCC(=O)Nc2cc(C)on2)C(C(=O)NC2CCCC2)c2cccs2)cc1 (configuration not stated) | -1 | 36* | 7 | -4 | 0 | -22
CN(C)c1nn(C(=O)Nc2cccc(C(F)(F)F)c2)cc1-c1ccccc1 | -1 | 5 | 4 | -1 | -4 | -1
CC(C)(C)NC(=O)COC(=O)c1cc(S(=O)(=O)N2CCCCC2)ccc1N1CCOCC1 | -3 | 8 | -4 | -6 | -3 | 16
CCOc1ccc(/C(O)=C/C(=O)C(=O)Nc2ccc(S(=O)(=O)NC(C)=O)cc2)cc1 | 0 | x | 8 | x | x | x
COc1ccc2c(c1)c(=O)oc1cc(OCC(=O)NC3CCCCC3)ccc12 | -3 | 93* | -4 | -4 | 81* | 12
Cn1c(=S)[nH]c2[nH]c(=O)cnc2c1=O | 1 | x | -10 | x | x | x
CC(C)C(=O)Nc1ccc(S(=O)(=O)Nc2nccc(/C=C/c3ccccc3)n2)cc1 | 1 | x | 3 | x | x | x
Oc1ccc(Br)cc1-c1nc2cnccn2c1NC1CCCC1 | -2 | 63* | 8 | x | 6 | x
COc1ccc2c(c1)[nH]c1c(=O)n(Cc3ccco3)cnc12 | -3 | 3 | 11 | -6 | -3 | -26
COCCn1c(SCc2csc(-c3ccccc3)n2)nc2ccccc21 | 0 | 30* | -2 | x | -1 | x
Cc1cc2nn(-c3cccc4ccccc34)nc2cc1N | 3 | 4 | 15 | 4 | 3 | 11
CCN1CCN(Cc2nc3c(c(=O)n(C)c(=O)n3C)n2Cc2ccccc2Cl)CC1 | -2 | 31* | 6 | -4 | 3 | -2
CCc1cc(C(c2ccc(OC)c(OC)c2)N2CCOCC2)c(NC(=O)c2ccccc2)s1 (configuration not stated) | 0 | x | -9 | x | x | x
O=C1SC(c2ccccc2)=N/C1=C/c1ccco1 | -1 | 13 | -18 | 59* | -7 | 23
Cc1ccc(NC(=S)NCc2cccs2)c(C)c1 | 0 | -4 | -5 | -3 | -2 | -21
COc1cc(CCC(=O)N2CCN(S(=O)(=O)c3ccc(C)c(C)c3)CC2)cc(OC)c1OC | 0 | 0 | -4 | -1 | 17 | 5
COC(=O)c1ccc(NC(=O)C(=O)N2CCN(C(=S)Nc3ccc(C)cc3)CC2)cc1 | 0 | x | -14 | x | x | x
CC(=O)C(=Nc1ccc(Cl)cc1Cl)NNc1cccc(Cl)c1 | -2 | 4 | 12 | -4 | 5 | -3
COc1cc2c(cc1OC)C(C(=O)NC1CC1)C1c3ccccc3CCN1C2=O (configuration not stated) | 1 | x | 1 | -3 | x | -4
CC1C(=O)C(C)C(c2ccc3c(c2)OCO3)NC1c1ccc2c(c1)OCO2 (configuration not stated) | -1 | 35* | 2 | -6 | 4 | 13
Cc1ccc2c(c1)cc(CN(Cc1ccco1)C(=O)COc1ccccc1)c1nnnn12 | 0 | 42* | -5 | -1 | 5 | 20
CC1CCCCN1C(=O)CSCC(=O)Nc1nc(-c2cccs2)cs1 (configuration not stated) | -2 | 73* | 23 | x | -1 | x
O=C1c2ccccc2NC(c2ccc(Cl)cc2Cl)N1Cc1ccccc1 (configuration not stated) | -1 | 36* | 5 | 0 | 12 | -13
